# Results taken from PubChem BioAssay AID618 (Sanford-Burnham Center for Chemical Genomics, 2007).
# Among all 87,000 compounds or so, about 540 (0.62%) were called active. Where a call stands in place of a potency, no number is given. The rule behind the calls is not given here. Many of the other results were omitted from the sample, so actives are more common in it than they were. Potency and affinity values are given separately.
# Assay: inhibitors of MT1-MMP promoter transcription, cell-based, luciferase reporter, luminescence (AID 618);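 note: actives suppress MT1-MMP promoter-driven transcription so potencies describe inhibitors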
# Settings: MT1-MMP promoter luciferase reporter cells
row,SMILES,outcome
1,O=c1[nH]c2ccccc2n1CCCN1CCC(n2c(=O)[nH]c3cc(Cl)ccc32)CC1,inactive
2,CCOC(=O)C1=C(N)Oc2ccccc2C12C(=O)N(CC(=O)OC)C(CC(=O)OC)=C2C(=O)OC (stereo not given),inactive
3,COc1cccc(OCC(=O)N2CCN(C)CC2)c1,inactive
4,Cn1c(O)c(C=NCc2cccs2)c(=O)n(C)c1=O,inactive
5,c1ccc2c(CNC3CCCCCC3)c[nH]c2c1,inactive
6,CCCN1[C@@H]2C[C@@H](O)CC[C@@H]2C[C@H]1C(=O)OC,inactive
7,CCN1CCN(C(=O)COc2cc(=O)n(CC)c3ccccc23)CC1,inactive
8,CCn1c(=O)cc(OCC(=O)N2CCN(Cc3ccc4c(c3)OCO4)CC2)c2ccccc21,inactive
9,CC(C)CCC1(CCc2ccncc2)C(=O)NC(=O)NC1=O,inactive
10,Cc1nc2c(=O)n(C)c(=O)nc-2n(C)n1,active
11,CCOC(=O)CC1=C(C(=O)OCC)C2(C(=O)N1CC(=O)OC)C(C#N)=C(N)Oc1ccccc12 (stereo not given),inactive
12,C[C@H]1CCC[C@@H](O)CCC/C=C/c2cc(O)cc(O)c2C(=O)O1,inactive
13,COC(=O)[C@@H]1[C@@H](C(=O)OC)C2(c3ccccc3-c3ccccc32)N(c2ccc(Cl)cc2)N1C#N,inactive
14,CC(C)c1cccc(C(C)C)c1OCCn1ccnc1,inactive
15,Nc1ccccc1C(=O)OC1CSC1,inactive
16,O=C1CC(N2CCC(n3c(=O)[nH]c4ccccc43)CC2)C(=O)N1c1ccc(F)cc1 (stereo not given),inactive
17,CN1CCN(C(=O)COc2ccc(S(=O)(=O)N(C)Cc3ccccc3)cc2)CC1,inactive
18,C[C@H]1CCC/C=C/C2C[C@H](O)CC2[C@H](O)/C=C/C(=O)O1 (stereo not given in full),active
19,CN(C)CCCN=Cc1c(O)n(CCc2ccc(F)cc2)c(=O)[nH]c1=O,inactive
20,Cc1ccc(C2(O)CC(C)N(C)CC2C)cc1 (stereo not given),inactive

row,SMILES,outcome
1,CCOc1cc(-c2nc3c(C)cccn3c2NCC2CCCO2)ccc1O (stereo not given),inactive
2,O=c1[nH]c2ccccc2n1C1CCN(CCCC(c2ccc(F)cc2)c2ccc(F)cc2)CC1,active
3,Nc1ccccc1C(=O)OCCOc1ccccc1,active
4,CCCCCCOC(=O)c1ccccc1N,inactive
5,COc1cccc(OC)c1C1=NCC(=O)Nc2c1oc1ccc(Br)cc21,active
6,Cc1ccc(N(C)C(=O)Oc2cccc3cccnc23)cc1,inactive
7,CN1CCN(C(=O)COc2ccc(-c3nc4ccccc4s3)cc2)CC1,active
8,O=C1CN=C(c2ccccc2)c2oc3ccc(Br)cc3c2N1,inactive
9,CC12CN3CC(C)(CN(C1)P3(=O)Oc1ccccc1)C2=O (stereo not given),inactive
10,CCCCn1c(O)c(C(C)=Nc2c(C)n(C)n(-c3ccccc3)c2=O)c(=O)[nH]c1=O,inactive
11,CCCCOP(=O)(CN1CCOCC1)OCCCC,inactive
12,CCC(C)OC(=O)c1c(N)n(Cc2cccs2)c2nc3ccccc3nc12 (stereo not given),inactive
13,CCC/C=C(\CCC)C(NP(=O)(c1ccccc1)c1ccccc1)c1ccccc1 (stereo not given),inactive
14,COC(=O)C[C@]1(C(=O)OC)CN(C#N)N(c2ccc(Cl)cc2)C12c1ccccc1-c1ccccc12,active
15,COc1ccc(Nc2ncc(C(=O)N3CCC4(CC3)OCCO4)c3ccccc23)cc1,inactive
16,COC(=O)C1CN(C#N)N(c2ccc(Cl)cc2)C12c1ccccc1-c1ccccc12 (stereo not given),active
17,Cc1ccc(-n2nc(C)cc2NC(=O)COc2cc(C)cc3oc(=O)c4c(c23)CCC4)cc1,inactive
18,CCCCn1c(O)c(C=NC2CC3CCC2(C)C3(C)C)c(=O)[nH]c1=O (stereo not given),inactive
19,CN(C)CCN=Cc1c(O)n(-c2cccc3ccccc23)c(=O)[nH]c1=O,inactive
20,C[C@H]1CCCC(=O)CCC/C=C/c2cc(O)cc(O)c2C(=O)O1,inactive
